The source of these data is PubChem BioAssay (Tox21).

Unmarked numbers belong to inactive results. Results filed as inconclusive are left out. The source made the active and inactive calls. Unless noted, calls follow the shape of the dose curve; as a rule, active = well fitted curve in the direction sought with a large enough effect in the repeat runs; inconclusive = weak or mixed curves; inactive = no such curve, though single readings can be large; an effect the other way counts as inactive or inconclusive.

Assay [1] can be described thus: qHTS assay to identify small molecule antagonists of the estrogen receptor alpha (ER-alpha) signaling pathway using the BG1 cell line in the presence of 0.1 nM 17-beta-estradiol - cell viability counter screen (AID 1259241). Also: nearly all actives have a fitted effect of over 40% in size. As to conditions: VM7Luc4E2 (BG1) viability, CellTiter-Fluor protease, 22 h, 0.1 nM estradiol agonist added; series mostly up to 92.4 µM. The method in brief:
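VM7Luc4E2 cells (endogenous ER-alpha, 4×ERE-luciferase), hormone-starved 5 days in charcoal-stripped FBS, were treated with compounds plus 0.1 nM 17beta-estradiol for 22 hr at 37C; viability read in same wells as CellTiter-Fluor live-cell protease fluorescence.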

The nature of assay [2]: qHTS assay to identify small molecule antagonists of the androgen receptor (AR) signaling pathway using the MDA cell line in the presence of 0.5 nM R1881 - cell viability counter screen (AID 1259242). Also: nearly all actives have a fitted effect of over 45% in size. As to conditions: MDA-kb2 viability, CellTiter-Fluor protease fluorescence, 16 h; series mostly up to 92.4 µM. The method in brief: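 Counter screen for cytotoxicity run in the same wells as the AR antagonist reporter screen: MDA-kb2 cells were treated 16 hr with test compounds and 0.5 nM R1881, then live-cell protease activity was measured by fluorescence.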
A general note: qHTS replaces the single test concentration by a dilution series.

In assay [3] the target is Estrogen receptor (Homo sapiens) (UniProt P03372). The assay can be described thus: qHTS assay to identify small molecule antagonists of the estrogen receptor alpha (ER-alpha) signaling pathway using the BG1 cell line in the presence of 0.1 nM 17-beta-estradiol (AID 1259244). Also: nearly all actives have a fitted effect of over 50% in size. As to conditions: VM7Luc4E2 (BG1) ERE-luciferase, antagonist mode, 0.1 nM E2, 22 h; series mostly up to 92.4 µM. A digest of the protocol: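 Cells: VM7Luc4E2, endogenous ER-alpha, 4x ERE-luc stable. Pre-culture 5 d, phenol red-free, charcoal-stripped FBS. Plated 24 h, compound + E2 0.1 nM final, 22 h 37C/5% CO2. Readout ONE-Glo luminescence.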

Assay [4] in a line: qHTS assay to identify small molecule phospholipidosis (PLD) inducers (AID 1259344; active = well fitted curve in the direction sought with a large enough effect; an effect the other way counts as inactive or inconclusive). As to conditions: HepG2 phospholipidosis, LipidTOX Red imaging, 24 h; series mostly up to 38.3 µM. The method in brief:
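HepG2 cells, 900/well, treated with compound plus LipidTOX Red for 24 h at 37 C; amiodarone positive and DMSO negative controls. Fixed with paraformaldehyde/Hoechst, then high-content imaging scored LipidTOX pit count and integrated intensity per well and per cell.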

Assay [5] is described as follows: qHTS assay to identify small molecule HDAC inhibitors (AID 1259364). Also: nearly all actives have a fitted effect of over 45% in size. Also: potency is read from the fitted curve at half-maximal effect. As to activity change, negative = inhibition: top concentration of the series differs between compounds. To be noted: HCT-116 HDAC-Glo I/II luminescence, 2 h; series mostly up to 92.4 µM. The method in brief:
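Luminescence from a cell-permeant luminogenic class I/II HDAC substrate reports endogenous deacetylase activity in intact HCT-116 cells treated with compounds for 2 h.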

The nature of assay [6]: qHTS assay to identify small molecule HDAC inhibitors - cell viability counter screen (AID 1259365). Also: nearly all actives have a fitted effect of over 50% in size. To be noted: HCT-116 viability, CellTiter-Glo ATP luminescence, 2 h; series mostly up to 92.4 µM. A digest of the protocol: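 Wild-type HCT-116 cells were seeded at 1,500 per well, incubated overnight at 37 C, then exposed to compounds in DMSO for 2hr. Viability was read by CellTiter-Glo luminescence after 30min at room temperature.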

Assay [7] can be described thus: qHTS assay to identify small molecule antagonists of the sonic hedgehog signaling (Shh) pathway - cell viability counter screen (AID 1259367). Also: nearly all actives have a fitted effect of over 55% in size. To be noted: NIH/3T3 Gli1-Luc viability, CellTiter-Fluor, 24 h; series mostly up to 92.4 µM. A digest of the protocol:
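NIH/3T3-derived Gli1-Luc reporter cells, 2,000/well, plated 4 hr before compound addition, then stimulated with conditioned medium for 24 hr at 37C. Viability measured in the same wells by CellTiter-Fluor fluorescence, reagent added at 23 hr for 1 hr.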

Assay [8] in a line: qHTS assay to identify small molecule agonists of the sonic hedgehog signaling (Shh) pathway (AID 1259368; calls by dose curve; also: nearly all actives have a fitted effect of over 15% in size; also: potency is read from the fitted curve at half-maximal effect). As to conditions: NIH/3T3 Gli1-Luc reporter, luciferase, 24 h; series mostly up to 92.4 µM. The method in brief: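 3T3Gli1-Luc (NIH/3T3 clone, stable Gli1-Luc); 4 hr pre-incubation, then cpd in DMSO 24 hr, 37 C/5% CO2; luciferase reagent 30 min RT; luminescence.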
Assay [9] can be described thus: qHTS assay to identify small molecule agonists of the sonic hedgehog signaling (Shh) pathway - cell viability counter screen (AID 1259366). Also: nearly all actives have a fitted effect of over 50% in size. To be noted: NIH/3T3 Gli1-Luc viability, CellTiter-Fluor, 24 h; series mostly up to 92.4 µM. The method in brief: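 NIH/3T3-derived 3T3 Gli1-Luc cells (stable Gli1-responsive firefly luciferase reporter) were seeded, rested 4 hr at 37 C/5% CO2, then exposed to compounds in DMSO for 24 hr; viability was read by CellTiter-Fluor fluorescence in the same wells.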
% is scaled to controls: 0 for no effect and ±100 for the full control effect.

Estrogen receptor (Homo sapiens), sequence (P03372 whole entry, looked up): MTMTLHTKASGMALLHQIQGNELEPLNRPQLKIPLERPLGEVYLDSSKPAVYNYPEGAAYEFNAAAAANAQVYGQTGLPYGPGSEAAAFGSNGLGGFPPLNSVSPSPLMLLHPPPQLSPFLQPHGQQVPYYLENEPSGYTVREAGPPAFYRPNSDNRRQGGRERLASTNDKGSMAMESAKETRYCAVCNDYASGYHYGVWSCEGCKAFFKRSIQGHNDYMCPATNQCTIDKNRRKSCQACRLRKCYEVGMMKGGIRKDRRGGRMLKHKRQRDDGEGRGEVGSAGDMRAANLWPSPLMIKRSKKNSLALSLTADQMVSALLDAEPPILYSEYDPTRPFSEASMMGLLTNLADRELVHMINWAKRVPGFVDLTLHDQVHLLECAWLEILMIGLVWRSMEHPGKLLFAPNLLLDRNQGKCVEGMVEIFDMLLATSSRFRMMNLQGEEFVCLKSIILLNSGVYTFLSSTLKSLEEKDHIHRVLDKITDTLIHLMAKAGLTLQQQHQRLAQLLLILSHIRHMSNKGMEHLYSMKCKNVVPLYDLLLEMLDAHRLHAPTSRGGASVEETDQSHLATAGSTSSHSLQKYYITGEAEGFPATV

In the case of `O=C(O)c1cc(-c2ccc(F)cc2F)ccc1O`, the Potency entry in [1], in assay [2], in assay [3], in assay [4], in assay [5] and in [6] was “inactive” in each case. The Potency result in assay [7] and in assay [8] was “inactive” throughout.

For `O[C@@H]([C@H](O)[C@H](O)CBr)[C@H](O)CBr`, the Potency result in [1], in [2], in assay [3], in [4], in assay [5] and in assay [6] was “inactive” each time. Further, the Potency result in assay [9], in assay [7] and in assay [8] was “inactive” throughout.

`OC1CCC(C2CCCCC2)CC1` (stereo not given): the Potency result in assay [1], in [2], in [3], in assay [5], in assay [6] and in [9] was “inactive” each time. In assay [8], the Potency entry is “inactive”.

For the molecule `CC(=O)CC(=O)Nc1ccc(S(=O)(=O)O)cc1`, the Potency entry in assay [1], in assay [2], in [3], in assay [5], in assay [6] and in [9] was “inactive” in each case. Moreover, the Potency result in [7] and in assay [8] was “inactive” each time.

Regarding `COc1ccc2c(c1)c(CC(=O)OC/C=C(\C)CC/C=C(\C)CCC=C(C)C)c(C)n2C(=O)c1ccc(Cl)cc1`, the Potency entry in [1], in [2], in assay [3], in assay [5], in assay [6] and in assay [9] was “inactive” in each case. Besides, in assay [8], the Potency result is “inactive”.

For the molecule `CCn1c2ccccc2c2cc([N+](=O)[O-])ccc21`, the Potency result in [1], in [2], in assay [3], in assay [5], in assay [6] and in assay [9] was “inactive” in each case. Also, the Potency result in assay [7] and in assay [8] was “inactive” throughout.

For `Cc1cc(C(C)(C)C)c(O)c(C)c1Cn1c(=O)n(Cc2c(C)cc(C(C)(C)C)c(O)c2C)c(=O)n(Cc2c(C)cc(C(C)(C)C)c(O)c2C)c1=O`, the Potency result in assay [1], in [2], in assay [3], in assay [5], in assay [6] and in [9] was “inactive” each time. Moreover, the Potency entry in assay [7] and in assay [8] was “inactive” throughout.

As to `CCCCCC/C=C\CCCCCCCC(=O)O`, the Potency result in assay [1], in assay [2], in assay [3], in [5], in assay [6] and in [9] was “inactive” in each case. The Potency result in assay [7] and in [8] was “inactive” each time.

Regarding `C[Si](Cl)(c1ccccc1)c1ccccc1`, the Potency entry in [1], in [2], in [3], in assay [5], in [6] and in [9] was “inactive” in each case. The Potency entry in assay [7] and in assay [8] was “inactive” in each case.

`C#Cc1ccc(-c2ccccc2F)cc1`: the Potency result in assay [1], in assay [2], in [3], in [5], in [6] and in [9] was “inactive” each time. Besides, the Potency entry in assay [7] and in assay [8] was “inactive” throughout.

For the molecule `O=C1CCCCCCCCCCCCCCCO1`, the Potency entry in [1], in [2], in [3], in [5], in [6] and in assay [9] was “inactive” each time. Besides, the Potency result in assay [7] and in assay [8] was “inactive” in each case.

Consider `O=C(Oc1ccccc1)Oc1ccccc1`, for which the Potency result in [1], in assay [2], in [3], in assay [5], in [6] and in assay [9] was “inactive” each time. For the same molecule, in assay [8], the Potency result was “inactive”.

For the molecule `COc1cc(/C=C/c2ccccc2)oc(=O)c1`, the Potency result in [1], in assay [2], in [3], in assay [6], in assay [9] and in assay [7] was “inactive” throughout. Also, the Potency in assay [5] was 11.2 µM (active).

On to `CCN(CCN)c1cccc(C)c1`, for which the Potency result in [1], in [2], in [3], in assay [5], in assay [6] and in [9] was “inactive” throughout. In addition, the Potency result in assay [7] and in [8] was “inactive” in each case.

Regarding `CC1=Nc2ccccc2C1(C)C`, the Potency result in assay [1], in assay [2], in [3], in assay [5], in assay [6] and in [9] was “inactive” throughout. The Potency result in [7] and in assay [8] was “inactive” in each case.

For the molecule `CC(C)(C)CC(C)(C)c1ccc(Nc2ccc(C(C)(C)CC(C)(C)C)cc2)cc1`, the figures for the activity change, negative = cytotoxicity in assay [1] and in [6] were 4% [at 8.39 µM] and 2.64% [at 8.39 µM], respectively. The viability change, negative = cytotoxic in assay [2] is 0.0791% [at 8.39 µM]; in assay [9], 3.57% [at 8.39 µM]; in assay [7], -1.41% [at 8.39 µM]. Moreover, the activity change, negative = inhibition in [3] is -17.9% [at 8.39 µM]; in assay [5] it was -1.65% [at 8.39 µM]. The activity change in [8] was -0.648% [at 8.39 µM, active compounds read high].

Take `O=C(O)c1cccc(C(F)(F)F)c1`: the Potency result in assay [1], in [2], in assay [3], in [5], in [6] and in [9] was “inactive” in each case. Also, the Potency entry in assay [7] and in assay [8] was “inactive” in each case.

`CCCCCCCCCCCC(=O)OCC(C)OC(=O)CCCCC(=O)O` (stereo not given): the Potency result in [1], in [2], in [3], in assay [5], in [6] and in [9] was “inactive” each time. The Potency result in assay [7] and in assay [8] was “inactive” each time.

Turning to `CCCC[P+](C)(CCCC)CCCC`, the Potency result in [1], in assay [2], in [3], in assay [5], in assay [6] and in assay [9] was “inactive” in each case. Moreover, in [7], the Potency entry is “inactive”. In assay [8], the Potency is 19.6 µM (active).

Consider `CCCCC(CC)COC(=O)CCCCC(=O)OCc1ccccc1` (stereo not given), for which the Potency result in assay [1], in assay [2], in assay [3], in assay [5], in assay [6] and in assay [9] was “inactive” throughout. Further, the Potency result in assay [7] and in assay [8] was “inactive” each time.

In the case of `OC1CCCc2ccccc21` (stereo not given), the Potency entry in [1], in assay [2], in [3], in [5], in assay [6] and in [9] was “inactive” in each case. Further, the Potency result in assay [7] and in assay [8] was “inactive” throughout.

In the case of `C1CCC(SSC2CCCCC2)CC1`, the Potency entry in assay [1], in [2], in assay [3], in assay [5], in assay [6] and in assay [9] was “inactive” throughout. Besides, the Potency entry in [8] is “inactive”.

Turning to `C=CC(=O)OCCOC(=O)C=C`, the Potency entry in assay [1], in assay [2], in assay [3], in assay [5], in assay [6] and in [9] was “inactive” throughout. The Potency result in assay [7] and in [8] was “inactive” throughout.

Regarding `CC1=CCC(=C(C)C)CC1`, the Potency result in [1], in assay [2], in [3], in assay [5], in assay [6] and in assay [9] was “inactive” throughout. Moreover, the Potency result in assay [8] is “inactive”.

Turning to `C=Cc1ccccc1C=C`, the Potency entry in assay [1], in assay [2], in assay [3], in assay [5], in [6] and in assay [9] was “inactive” in each case. For the same molecule, the Potency result in [7] and in assay [8] was “inactive” in each case.
